Measurements from PubChem BioAssay (NCATS).
Inconclusive results are not listed. Calls of active or inactive are those of the source. Unless noted, calls come from the whole dose curve; as a rule, active = well fitted curve in either direction with a large enough effect (not every such curve was filed as active); inconclusive = small, poorly fitted or top-dose-only effect, or another doubt; inactive = flat fitted curve, though single readings scatter.

Columns and labels:
[1] = biological target: Lysosomal acid glucosylceramidase (Homo sapiens) (UniProt P04062); assay: Glucocerebrosidase-p2 (AID 348; in the data active = potency below about 10 µM; note: potency is the fitted concentration of half-maximal effect); conditions: purified GBA, blue fluorogenic substrate, 40 min
Sequence of Lysosomal acid glucosylceramidase (Homo sapiens) (P04062 whole entry, looked up): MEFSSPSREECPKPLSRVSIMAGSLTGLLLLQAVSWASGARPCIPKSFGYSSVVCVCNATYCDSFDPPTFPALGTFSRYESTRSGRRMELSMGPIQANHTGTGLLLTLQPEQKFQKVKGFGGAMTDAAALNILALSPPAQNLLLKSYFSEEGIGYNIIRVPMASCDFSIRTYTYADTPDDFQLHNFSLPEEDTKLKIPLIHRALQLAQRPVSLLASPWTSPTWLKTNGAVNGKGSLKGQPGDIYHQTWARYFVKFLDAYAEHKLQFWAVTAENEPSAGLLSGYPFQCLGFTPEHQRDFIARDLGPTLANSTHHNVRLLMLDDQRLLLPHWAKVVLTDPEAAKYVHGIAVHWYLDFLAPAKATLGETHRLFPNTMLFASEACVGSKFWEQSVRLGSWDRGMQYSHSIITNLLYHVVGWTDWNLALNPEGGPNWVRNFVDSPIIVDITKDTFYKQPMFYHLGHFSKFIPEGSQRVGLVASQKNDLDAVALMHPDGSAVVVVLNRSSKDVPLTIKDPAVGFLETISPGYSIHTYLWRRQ
Outline: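 Compounds titrated from 0.6 nM upwards against 0.2 nM enzyme in pH 5.9 citric acid/KH2PO4, taurocholate, tween-20; blue fluorogenic substrate 80 uM, 40 min room temperature, stopped and read Ex 365/Em 440 for AC50.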

[2] = AP1 Signaling Pathway (AID 357); conditions: ME-180 AP-1-bla reporter, EGF-induced, beta-lactamase ratio, 5 h; at 7.69 µM (top of the series) unless noted;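 note: ME-180 reporter cells stimulated with EGF at its EC50 level; % is set by controls: 0 for no effect and ±100 for the full control effect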
Outline: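 Beta-lactamase reporter under AP-1 response element, ME-180 background. Stimulus: EC50 EGF. Compound exposure 5 h, 37 °C. Detection: CCF4, 2.5 h RT, 460/530 nm. Values: AC50 from titration.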

[3] = NFAT Signaling Pathway (AID 444); conditions: Jurkat NFAT-bla M1, carbachol, beta-lactamase ratio, 5 h; at 7.69 µM (top of the series) unless noted;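 note: carbachol stimulus at about its EC50 of 1 µM final; % is set by controls: 0 for no effect and ±100 for the full control effect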
Outline: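 Jurkat cells carrying an NFAT-driven β-lactamase reporter and co-transfected muscarinic M1 receptor were treated with compound plus carbachol (1 uM final, an EC50 level) for 5 h at 37 °C. CCF4 loading followed for 1 h at RT; 460/530 nm ratio gave %activity.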

[4] = Stat Signaling Pathway (AID 446); conditions: ME-180 SIE beta-lactamase reporter, IL-6 stimulated, 5 h; at 7.69 µM (top of the series) unless noted;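 note: ME-180 cervical cancer cells given 40 pM IL-6 alongside compound; SIE-controlled beta-lactamase reporter measured as 460/530 nm FRET emission ratio; % is set by controls: 0 for no effect and ±100 for the full control effect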
Outline: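 Screening format detects activators and inhibitors alike: ME-180 SIE-bla cells stimulated at 40 pM IL-6 for 5 hrs with compound, then dual-emission beta-lactamase read at 405 nm excitation.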

[5] = biological target: Glucocorticoid receptor (Homo sapiens) (UniProt P04150); assay: GR-EFC Redistribution (AID 451; calls by dose curve; note: potency is the fitted concentration of half-maximal effect); conditions: CHO-K1 GR-EFC translocation, beta-gal luminescence, 2 h
Sequence of Glucocorticoid receptor (Homo sapiens) (P04150 whole entry, looked up, the tested form may be a part): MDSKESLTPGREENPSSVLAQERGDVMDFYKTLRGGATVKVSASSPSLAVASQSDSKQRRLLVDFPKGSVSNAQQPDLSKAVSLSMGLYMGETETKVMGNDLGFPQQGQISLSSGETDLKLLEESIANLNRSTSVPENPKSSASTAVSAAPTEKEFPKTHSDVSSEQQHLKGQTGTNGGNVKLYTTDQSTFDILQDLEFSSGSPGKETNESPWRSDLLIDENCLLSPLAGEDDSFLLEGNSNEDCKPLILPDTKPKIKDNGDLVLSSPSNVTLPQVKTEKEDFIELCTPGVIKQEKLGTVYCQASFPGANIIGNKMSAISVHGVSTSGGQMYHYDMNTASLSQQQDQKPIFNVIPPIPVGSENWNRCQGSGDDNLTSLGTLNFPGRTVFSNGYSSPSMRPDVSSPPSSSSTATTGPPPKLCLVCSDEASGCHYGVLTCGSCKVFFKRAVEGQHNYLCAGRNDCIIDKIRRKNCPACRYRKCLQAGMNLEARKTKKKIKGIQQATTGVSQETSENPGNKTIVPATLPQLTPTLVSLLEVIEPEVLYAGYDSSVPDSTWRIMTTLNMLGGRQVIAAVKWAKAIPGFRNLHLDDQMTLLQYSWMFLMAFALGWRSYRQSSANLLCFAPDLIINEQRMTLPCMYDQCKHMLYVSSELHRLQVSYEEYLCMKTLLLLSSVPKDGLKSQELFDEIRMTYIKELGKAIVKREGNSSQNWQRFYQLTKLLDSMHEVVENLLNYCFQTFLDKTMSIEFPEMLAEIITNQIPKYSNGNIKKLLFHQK
Outline: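 CHO-K1 cells stably expressing nuclear-localized β-gal enzyme acceptor and GR fused C-terminally to the enzyme donor fragment; ligand-driven nuclear translocation restores β-gal by complementation. Compounds titrated up to 46 uM final, 2 h at 37 °C; luminescence read.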

[6] = biological target: Mitogen-activated protein kinase 10 (Mus musculus) (UniProt Q61831); assay: JNK3 AlphaScreen Assay (AID 530); conditions: JNK3 lysate, c-Jun phosphorylation; series mostly up to 57.1 µM;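 note: kinase came from lysate of stimulated human HepG2 cells; signal reports phosphorylation of biotinylated GST-cJun 1-79 at Ser73 with 10 µM ATP; % is set by controls: 0 for no effect and ±100 for the full control effect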
Outline: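 Inhibitors reduce antibody binding to phosphorylated biotin-cJun, lowering AlphaScreen luminescence. Lysates from HepG2 cells pre-activated by IL-1beta plus TNF-alpha supplied JNK3; compounds were titrated.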

[7] = biological target: 3',5'-cyclic-AMP phosphodiesterase 4B (Homo sapiens) (UniProt Q07343); assay: qHTS Assay for Inhibitors of PDE-IV (AID 607; active = well fitted activation curve with a large enough effect in the main read-out, with a control signal flat, not every such curve was filed as active; note: % of control where 0% means no effect); conditions: HEK293 ACTOne CNG channel cells, membrane potential fluorescence; series mostly up to 22.9 µM
Sequence of 3',5'-cyclic-AMP phosphodiesterase 4B (Homo sapiens) (Q07343 whole entry, looked up): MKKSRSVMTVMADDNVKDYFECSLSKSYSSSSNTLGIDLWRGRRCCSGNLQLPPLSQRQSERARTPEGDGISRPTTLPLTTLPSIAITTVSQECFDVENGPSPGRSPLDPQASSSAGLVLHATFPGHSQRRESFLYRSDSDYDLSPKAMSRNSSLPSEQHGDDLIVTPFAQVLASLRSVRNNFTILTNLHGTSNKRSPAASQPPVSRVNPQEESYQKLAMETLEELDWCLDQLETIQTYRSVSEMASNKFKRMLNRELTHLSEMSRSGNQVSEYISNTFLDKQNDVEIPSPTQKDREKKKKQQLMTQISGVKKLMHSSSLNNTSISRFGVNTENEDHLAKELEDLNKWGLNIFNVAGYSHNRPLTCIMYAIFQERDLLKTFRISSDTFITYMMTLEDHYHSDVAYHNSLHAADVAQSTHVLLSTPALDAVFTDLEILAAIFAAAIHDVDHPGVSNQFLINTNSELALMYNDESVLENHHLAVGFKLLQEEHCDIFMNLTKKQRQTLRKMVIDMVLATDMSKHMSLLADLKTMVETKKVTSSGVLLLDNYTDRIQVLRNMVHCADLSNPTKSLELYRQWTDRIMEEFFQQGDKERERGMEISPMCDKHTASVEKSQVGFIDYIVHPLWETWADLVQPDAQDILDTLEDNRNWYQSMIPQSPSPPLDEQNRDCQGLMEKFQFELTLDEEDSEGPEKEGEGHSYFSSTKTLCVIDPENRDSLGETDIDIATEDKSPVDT
Outline: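 The readout is membrane depolarisation from a cAMP-sensing CNG channel, detected with a potential dye at ex 535/em 590. Cells were HEK293-derived (endogenous PDE-IV) at 1000 cells/well, titrated up to 22.9 uM final.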

[8] = qHTS Assay for Lipid Storage Modulators (AID 1519; calls by dose curve); conditions: Drosophila S3 cells, BODIPY lipid droplet/cell ratio, laser cytometry, cells loaded with oleic acid; for activity change, negative = inhibition: at 57.5 µM (top of the series)
Outline: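 Cells seeded at 5,000 per well were treated with compounds over a concentration series and loaded with oleic acid (400 uM, as added). Lipid droplet fluorescence (488 nm excitation, 500-530 nm channel) was read by laser-scanning cytometry and normalized to 20 uM Triacsin C.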

[9] = Primary qHTS for small molecule stabilizers of the endoplasmic reticulum resident proteome: Secreted ER Calcium Modulated Protein (SERCaMP) assay (AID 1508630; active = well fitted inhibition curve with a large enough effect; note: % is set by controls: 0 for no effect and ±100 for the full control effect); conditions: SH-SY5Y GLuc-SERCaMP (Gaussia luciferase released on ER calcium loss) secretion, thapsigargin, luminescence; series mostly up to 38.4 µM
Outline: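 GLuc-SERCaMP-expressing SH-SY5Y cells, pretreated 16 h with compound, are challenged with thapsigargin to empty ER calcium stores; after 4 h, coelenterazine is added directly to the medium and luminescence is imaged.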

[10] = measured here: cell count channel max response
[11] = measured here: lipid channel max response

SMILES | Potency [1] | activity change, negative = inhibition [2] | activity change, negative = inhibition [3] | activity, negative = inhibition [4] | Potency [5] | Potency [6] | Potency [7] | activity change, negative = inhibition [8] | max response [8, 10] | max response [8, 11] | outcome [9]
Cn1cccc1C(=O)N1CCC2(CCN(C(=O)Nc3cccc(C#N)c3)CC2)CC1 | > 11.4 µM (inactive) | -16.2% (inactive) | 8.67% (inactive) | -3.46% (inactive) | > 46 µM (inactive) | inactive | inactive | 4.21% (inactive) | 4.21% | 11.6% | inactive
COc1ccc(NC(=O)N2CC[C@@]3(CCCN(C(=O)c4ccco4)C3)C2)cc1 | > 11.4 µM (inactive) | -13.2% (inactive) | -7.9% (inactive) | 13.8% (inactive) | > 46 µM (inactive) | inactive | inactive | 2.86% (inactive) | 9.78% | 12.5% | inactive
CC(=O)N1CCC[C@@]2(CCN(C(=O)Nc3ccccc3)C2)C1 | > 11.4 µM (inactive) | 10.4% (inactive) | 22.8% (inactive) | -3.7% (inactive) | > 46 µM (inactive) | inactive | inactive | 3.44% (inactive) | -12.3% | -5.99% | inactive
COCC(=O)N1CCC[C@@]2(CCN(C(=O)Nc3ccccc3)C2)C1 | > 11.4 µM (inactive) | -5.16% (inactive) | 1.53% (inactive) | -3% (inactive) | > 46 µM (inactive) | inactive | inactive | 5.08% (inactive) | 3.08% | 10.8% | inactive
CS(=O)(=O)N1CCC[C@@]2(CCN(Cc3ccc(C#N)cc3)C2)C1 | > 11.4 µM (inactive) | 10.7% (inactive) | -5.85% (inactive) | -6.21% (inactive) | > 46 µM (inactive) | inactive | inactive | 1.64% (inactive) | -0.832% | -0.755% | inactive
COc1ccc(NC(=O)N2CC3(CCN(C(=O)c4cc(C(F)(F)F)cc(C(F)(F)F)c4)CC3)C2)cc1 | > 11.4 µM (inactive) | -15.1% (inactive) | 16% (inactive) | -20.2% (inactive) | > 46 µM (inactive) | inactive | inactive | 2.01% (inactive) | 12.2% | 18.4% | inactive
COCC(=O)N1CCC[C@@]2(CCN(c3ccccn3)C2)C1 | > 11.4 µM (inactive) | -4.6% (inactive) | -11.3% (inactive) | -4.62% (inactive) | > 46 µM (inactive) | inactive | inactive | 2.24% (inactive) | -4.94% | -1.36% | inactive
O=C(Nc1ccccc1)N1CC[C@@]2(CCCN(C(=O)c3csnn3)C2)C1 | > 11.4 µM (inactive) | -13.6% (inactive) | 9.61% (inactive) | 0.432% (inactive) | > 46 µM (inactive) | inactive | inactive | 6.56% (inactive) | -5.15% | 6.65% | inactive
COCC(=O)N1CCC2(CC1)CN(c1ccccc1)C2 | > 11.4 µM (inactive) | -8.7% (inactive) | 2.5% (inactive) | 10.6% (inactive) | > 46 µM (inactive) | inactive | inactive | 4.95% (inactive) | 15% | 21.1% | inactive
c1ccc(-c2cccc(N3CCCC4(CCNCC4)C3)c2)cc1 | > 11.4 µM (inactive) | 11.2% (inactive) | -11% (inactive) | 8.57% (inactive) | > 46 µM (inactive) | inactive | inactive | 2.43% (inactive) | -2.04% | 1.36% | inactive
COc1ccc(C(=O)N2CCC[C@@]3(CCN(c4ccccn4)C3)C2)cc1 | > 11.4 µM (inactive) | -10.4% (inactive) | -4.97% (inactive) | -7.47% (inactive) | > 46 µM (inactive) | inactive | inactive | 5.2% (inactive) | 13.5% | 23.4% | inactive
O=C(c1csnn1)N1CCC[C@@]2(CCN(Cc3cc(C(F)(F)F)cc(C(F)(F)F)c3)C2)C1 | > 11.4 µM (inactive) | -0.847% (inactive) | 2.05% (inactive) | -8.74% (inactive) | > 46 µM (inactive) | inactive | inactive | 5.01% (inactive) | 20.3% | 22.1% | inactive
O=C(c1cccc(F)c1)N1CCC[C@@]2(CCN(c3ccccn3)C2)C1 | > 11.4 µM (inactive) | -17% (inactive) | -7.81% (inactive) | -6.48% (inactive) | > 46 µM (inactive) | inactive | inactive | 6.88% (inactive) | 12.7% | 23.1% | inactive
O=C(Nc1cccc(F)c1)N1CC2(CCN(C(=O)c3ccco3)CC2)C1 | > 11.4 µM (inactive) | -3.07% (inactive) | 4.39% (inactive) | 1.12% (inactive) | > 46 µM (inactive) | inactive | inactive | 5.94% (inactive) | 1.85% | 13.6% | inactive
